Source: PubChem BioAssay (several laboratories)
NLRP3 yeast inh: NALP3 inflammasome inhibitors in reconstituted yeast, primary screen, luminescence, uHTS; Yeast reconstituted NLRP3/ASC/caspase-1, beta-gal luminescence, 24 h; inhibition, % at 10 µM; 330,000 compounds, 0.39% hits; AID 2825, 2010;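 active = inhibition of 50% or more; inactive = inhibition below 50%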
PfHsp90 yeast 2: growth inhibition of PfHsp90-expressing yeast, primary screen, antimalarial PfHsp90 inhibitor project, S. cerevisiae, BacTiter-Glo luminescence, single point, set 2; BacTiter-Glo ATP, 48 h; yeast lacking PDR1 and PDR3 efflux regulators; inhibition, % at 9.4 µM; 310,000 compounds, 0.32% hits; AID 504621, 2011;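 active = every replicate shows inhibition above about 80%, whatever the replicate mean, limit read from the data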
TIM10 inh: growth inhibitors of isogenic TIM10 control yeast, primary screen, counter-screen for tim10-1 yeast inhibitor project, luminescence, uHTS; AID 463195, 2010; 330,000 compounds, 1.4% hits; S. cerevisiae TIM10 strain growth, BacTiter-Glo luminescence, 24 h; inhibition, % at 10 µM;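 active = inhibition of 40% or more at the single tested concentration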;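 also: wild-type TIM10 isogenic control strain grown at permissive 25 °C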
NALP1 yeast inh: NALP1 inflammasome inhibitors in reconstituted yeast, colorimetric, S. cerevisiae, triplicate retest; S. cerevisiae NALP1/ASC/caspase-1 growth, X-gal OD620, 72 h; inhibition, % at 10 µM; 280,000 compounds, 0.61% hits; in the data active = inhibition mostly above about 24%, no sharp cut-off; inactive = mostly below about 32%
tim10-1 inh: growth inhibitors of tim10-1 mutant yeast, primary screen, luminescence, uHTS. S. cerevisiae tim10-1 ts strain growth, BacTiter-Glo, 24 h. AID 463190, 2010. 330,000 compounds, 2.2% hits. inhibition, % at 20 µM;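 active = inhibition of at least 40%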;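 also: mutant grown at 25 °C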
tim23-1 inh: growth inhibitors of tim23-1 mutant yeast, primary screen, luminescence, uHTS; S. cerevisiae tim23-1 growth, BacTiter-Glo luminescence, 24 h; AID 463212, 2010; inhibition, % at 20 µM; 330,000 compounds, 1.3% hits;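 active = growth inhibition of the mutant yeast at or above 50%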;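 also: temperature-sensitive mutant grown at 25 °C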
tim10-1 conf: growth inhibitors of tim10-1 mutant yeast, confirmation, single concentration, luminescence, S. cerevisiae; 7,400 compounds, 56% hits; inhibition, % at 20 µM; AID 463213, 2010; shares compounds with tim10-1 inh; S. cerevisiae tim10-1 ts strain growth, BacTiter-Glo, 24 h;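 active = inhibition of yeast growth at or above a set limit in either of two repeat tests at 20 µM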;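 also: tim10-1 mutant grown at permissive 25 °C to find synthetic lethal compounds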
TIM10 conf: growth inhibitors of wild-type TIM10 yeast, confirmation, counter-screen for tim10-1 synthetic lethality project, single concentration, luminescence, S. cerevisiae; S. cerevisiae tim10 strain growth, BacTiter-Glo luminescence, 24 h; 4,600 compounds, 63% hits; AID 463215, 2010; inhibition, % at 10 µM; shares compounds with TIM10 inh;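 active = inhibition of yeast growth at or above a set limit in either of two replicates at 10 µM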; also: this counterscreen used the strain with wild-type TIM10
tim23-1 conf: tim23-1 mutant yeast growth inhibitors, confirmation, luminescence, single concentration. shares compounds with tim23-1 inh. S. cerevisiae tim23-1 growth, BacTiter-Glo luminescence, 24 h. inhibition, % at 20 µM. 4,400 compounds, 83% hits;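 active = inhibition above about 39% in either of two replicate wells at 20 µM, limit read from the data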;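 also: temperature-sensitive tim23-1 mutant grown at 25 °C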
Of the large screens only hits and unclear results are named; the others gave an inactive call (follow-up assays come after a bar, where shown). The list is not random: actives were taken first. Their share in the collection is about 4.1%.

N/C(=N\OC(=O)c1ccc(Cl)cc1)c1[nH]ncc1Br	TIM10 inh 43, tim10-1 inh 66, tim23-1 inh 60 (no result: NALP1 yeast inh) | tim10-1 conf 63 | TIM10 conf 37 | tim23-1 conf 59
COc1ccc(OC2CCN(C(=O)Nc3ccc(C)cc3)CC2)cc1	none
Cc1ccc(N2C(=O)c3ccc(N)cc3C2=O)cc1C	tim10-1 inh 42.5, tim23-1 inh 51.5 (no result: PfHsp90 yeast 2) | tim10-1 conf 36.4 | tim23-1 conf 43.0
Cc1ccc(NC(=O)COC(=O)COc2cccc3c2OC(C)(C)C3)cc1S(=O)(=O)N1CCOCC1	none (no result: NALP1 yeast inh)
CC1CCN(C(c2ccc(N(C)C)cc2)c2nnnn2Cc2ccc(F)cc2)CC1 (centres undefined)	none
Cc1ccc(N2C(=O)c3ccc(N)cc3C2=O)cc1	none (no result: PfHsp90 yeast 2)
O=Cc1ccc(OCc2cccc(C(F)(F)F)c2)cc1O	tim10-1 inh 45, tim23-1 inh 57 | tim10-1 conf 48 | tim23-1 conf 42
Cc1ccc(N=N/C(=C\O)C(=O)c2ccc(Cl)cc2)cc1	PfHsp90 yeast 2 107, tim10-1 inh 48, tim23-1 inh 60 | tim10-1 conf 42 | tim23-1 conf 63
CC1(C)CC2CC(C)(CN2S(=O)(=O)c2cccc(C(N)=O)c2)C1 (centres undefined)	none (no result: NALP1 yeast inh)
NC(=S)N/N=C/c1ccccc1OCCSc1ccc(Cl)cc1	TIM10 inh 56.7, tim10-1 inh 43.5, tim23-1 inh 54.3 | tim10-1 conf 31.6 | TIM10 conf inactive | tim23-1 conf inactive
CC(C)CC(=O)O/N=C1\C(=O)N(c2ccccc2)c2ccccc21	TIM10 inh 50, tim10-1 inh 63, tim23-1 inh 54 | tim10-1 conf 59 | TIM10 conf 74 | tim23-1 conf 62
O=C(/C(=C/O)N=Nc1ccccc1)c1ccc(Cl)cc1	PfHsp90 yeast 2 106, TIM10 inh 58, NALP1 yeast inh 26, tim10-1 inh 65, tim23-1 inh 79 | tim10-1 conf 49 | TIM10 conf 56 | tim23-1 conf 39
Cc1ccc(/C=N/NC(=O)c2nnn(-c3nonc3N)c2CNc2ccccc2)cc1	none
N/C(=N\OC(=O)/C=C/c1ccccc1)c1ccc(Cl)cc1	none
COc1ccc(/C(C)=N/NC(=S)NCc2ccco2)cc1	tim10-1 inh 40.6, tim23-1 inh 50.8 | tim10-1 conf 47.9 | tim23-1 conf 54.3
CC(=O)n1c2c(c3ccccc31)OC(N)=C(C#N)C2c1ccc(C(C)C)cc1 (centres undefined)	NALP1 yeast inh 34.4, tim10-1 inh 42.0, tim23-1 inh 55.3 | tim10-1 conf 36.6 | tim23-1 conf 52.2
O=C(c1cccc(S(=O)(=O)N2CCCC2)c1)N1CCOCC1	none (no result: NALP1 yeast inh)
Nc1nonc1-n1nnc(C(=O)N/N=C/c2cc(Br)ccc2O)c1CNc1ccccc1	TIM10 inh 48.5, tim10-1 inh 61.3, tim23-1 inh 50.5 | tim10-1 conf inactive | TIM10 conf 53.8 | tim23-1 conf 54.0
O=C1N2c3ccccc3CCc3cccc(c32)C1(O)C(F)(F)F (centres undefined)	tim10-1 inh 47.2, tim23-1 inh 50.5 | tim10-1 conf 43.5 | tim23-1 conf 54.8
O=C(CSc1ncccn1)NC(=O)Cc1ccccc1	none (no result: NALP1 yeast inh)
N/C(=N\OC(=O)Cc1ccc([N+](=O)[O-])cc1)c1ccc([N+](=O)[O-])cc1	none
Cc1nn(-c2cccc(Cl)c2)c2c1C(c1ccncc1)C(C#N)=C(N)O2 (centres undefined)	none (no result: PfHsp90 yeast 2)
